The subject of experiment [1] is Human papillomavirus type 1a protein E7 (residues 44-93). As to the kind of experiment: HPV1a E7 fragment binders on microarrays, primary screen, biochemical, small-molecule microarray, residues 44-93, 635 nm fluorescence (AID 1108).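 Further: E7 fragment applied at 1 µg/mL in TBST for 1 h at 4 C; score combines spot fluorescence with its signal to noise ratio.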 The settings on record: small-molecule microarray binding, fluorescence 635 nm; higher = more signal.
Experiment [2] can be described thus: modulators of HCV replicon luciferase signal, primary screen, HCV replication inhibitor project, Huh7 cells, luciferase reporter (AID 1109).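 Further: huh7 hepatoma cells harbouring a luciferase neomycin HCV replicon reporter; luciferase luminescence as measure of HCV replicon replication; test concentration not given here.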 The settings on record: 48 h, higher = more signal.
Experiment [3] concerns the target Left-right determination factor 2 (Homo sapiens) (UniProt O00292). The experiment in a line: LEFTY2 binders on small-molecule microarrays, primary screen, biochemical, small-molecule microarray, 635 nm fluorescence scan (AID 1110). The conditions noted are these: LEFTY2 binding, higher = more signal.
Experiment [4] concerns the target Calmodulin-1 (Homo sapiens) (UniProt P0DP23). As to the kind of experiment: CALM1 binders on microarrays, EGTA buffer, profiling panel, biochemical, small-molecule microarray, Cy5-labelled CALM1 (AID 1111).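 Further: labelled calmodulin applied in Tris saline Tween buffer holding calcium plus EGTA and DTT.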 The settings on record: Cy5-CALM1 binding fluorescence, higher = more signal.
Experiment [5] shares this target. The experiment in a line: calcium-bound CALM1 binders on microarrays, profiling panel, artefact control for SMM control-protein annotation, biochemical, small-molecule microarray, Cy5-labelled CALM1, plus calcium (AID 1112).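 Further: score merges spot fluorescence with signal to noise from triplicate slides.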 The settings on record: Cy5-CALM1 binding fluorescence, higher = more signal.
The nature of experiment [6]: small-molecule microarray binders of probe aWnt5a, primary screen, biochemical, biotinylated probe, 635/667 nm fluorescence (AID 1113).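 Further: score merges 667 nm fluorescence intensity with signal-to-noise per printed feature.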 The settings on record: higher = more signal.
Experiment [7] in a line: small-molecule microarray binders of probe aShh, primary screen, biochemical, biotinylated probe, 635/667 nm fluorescence (AID 1114).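 Further: probe is biotin-labelled aShh protein from a stem cell growth factor screen; measures binding of labelled protein to compounds printed on the slide; score merges feature fluorescence at 667 nm with signal-to-noise.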 The conditions noted are these: higher = more signal.
Experiment [8] can be described thus: small-molecule microarray binders of probe aNog, primary screen, biochemical, biotinylated probe, 635/667 nm fluorescence (AID 1115).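 Further: probe is biotinylated aNog protein used at 0.15 µg/mL for 1 h at 4 C; z-score combines 667 nm fluorescence of each spot with its signal to noise.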 The settings on record: higher = more signal.
Experiment [9] concerns the target Torsin-1A-interacting protein 1 (Homo sapiens) (UniProt Q5JTV8). The experiment in a line: LAP1 binders from COS7 cell lysate, primary screen, small-molecule microarray, 635/667 nm fluorescence (AID 1116). The settings on record: COS7-hLAP1 lysate binding, 635 nm fluorescence, higher = more signal.
Experiment [10] addresses Alpha-bungarotoxin (Bungarus multicinctus) (UniProt P60615). As to the kind of experiment: alpha-bungarotoxin binders on microarray, profiling panel, artefact control for SMM control protein annotation, biochemical, small-molecule microarray, Alexa647 label, 635/667 nm fluorescence (AID 1117). The conditions noted are these: alpha-BTX-A647 binding fluorescence, higher = more signal.

Sequence of Torsin-1A-interacting protein 1 (Homo sapiens) (Q5JTV8 whole entry, looked up): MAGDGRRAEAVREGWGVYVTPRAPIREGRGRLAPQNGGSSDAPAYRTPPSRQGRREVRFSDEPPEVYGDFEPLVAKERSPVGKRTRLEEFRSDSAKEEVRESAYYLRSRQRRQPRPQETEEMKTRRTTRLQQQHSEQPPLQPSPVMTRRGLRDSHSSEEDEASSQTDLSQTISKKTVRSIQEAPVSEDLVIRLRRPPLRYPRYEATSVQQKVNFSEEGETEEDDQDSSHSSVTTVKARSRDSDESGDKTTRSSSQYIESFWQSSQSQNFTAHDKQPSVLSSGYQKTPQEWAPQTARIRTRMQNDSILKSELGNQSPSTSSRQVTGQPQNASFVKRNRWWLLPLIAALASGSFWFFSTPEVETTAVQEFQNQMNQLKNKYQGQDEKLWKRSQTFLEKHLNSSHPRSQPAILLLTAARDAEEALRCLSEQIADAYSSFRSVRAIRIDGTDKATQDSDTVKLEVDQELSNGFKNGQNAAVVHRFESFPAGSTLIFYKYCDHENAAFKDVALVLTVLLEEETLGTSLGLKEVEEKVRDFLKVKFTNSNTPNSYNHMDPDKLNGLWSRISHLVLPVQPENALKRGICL
Sequence of Left-right determination factor 2 (Homo sapiens) (O00292 whole entry, looked up): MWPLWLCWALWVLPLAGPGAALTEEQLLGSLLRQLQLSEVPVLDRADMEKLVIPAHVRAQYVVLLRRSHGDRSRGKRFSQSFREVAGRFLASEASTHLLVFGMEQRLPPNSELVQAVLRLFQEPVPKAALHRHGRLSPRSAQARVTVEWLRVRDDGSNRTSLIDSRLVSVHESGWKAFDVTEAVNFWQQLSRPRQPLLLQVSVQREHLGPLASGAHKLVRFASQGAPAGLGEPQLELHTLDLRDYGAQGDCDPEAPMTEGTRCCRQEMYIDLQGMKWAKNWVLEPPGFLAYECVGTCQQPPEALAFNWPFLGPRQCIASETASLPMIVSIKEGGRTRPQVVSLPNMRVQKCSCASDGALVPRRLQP
Sequence of Alpha-bungarotoxin (Bungarus multicinctus) (P60615 whole entry, looked up): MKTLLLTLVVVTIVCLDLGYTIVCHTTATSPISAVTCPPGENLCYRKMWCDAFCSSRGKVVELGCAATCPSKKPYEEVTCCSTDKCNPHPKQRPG

In the case of `CCN(CC)c1ccc(N2CC=CC34O[C@@H]5/C=C\CCCOC(=O)C5[C@H]3C(=O)N(CCO)[C@@H]4C2=O)cc1` (stereo not given in full), the composite z-score in experiment [1] is -0.0422; in [3], -0.85; in [4] it was -0.557; in [5], 0.172; in experiment [6], -0.113; in [7], -0.0769. The composite z-score in experiment [8] is -0.406; in experiment [9], -0.233; in experiment [10] it was -0.259. For the same molecule, the z-score in experiment [2] was -0.684.

Take `C=CCOC(=O)[C@@H]1[C@H]2C(=O)O[C@H](c3ccccc3)[C@H](c3ccccc3)N2[C@H](c2ccc(OCCOC(=O)[C@@H]3C[C@@H]4C(=O)N[C@@H](CCCC[N+](C)(C)C)C(=O)N4[C@@H]3c3cccc(OCCO)c3)cc2)[C@@]12C(=O)Nc1ccc(I)cc12`: the composite z-score in [1] is 0.741; in [3], 0.692; in [4], 1.02; in experiment [5], 0.0416; in experiment [6], -0.0512; in experiment [7] it was -0.0146. Further, the composite z-score in experiment [8] is 0.886; in [9], 0.897; in experiment [10] it was 1.59. In experiment [2], this molecule registered a z-score of -2.48.

In the case of `C=CC[C@]1(C(=O)NCCCOC)N=C(c2ccc(OCCCO)cc2)O[C@H]1c1ccccc1N=[N+]=[N-]`, the composite z-score in experiment [1] is 1.05; in experiment [3], -0.338; in experiment [4] it was 2.08; in experiment [5], 0.312; in experiment [6], 0.191; in experiment [7], 0.535. In addition, the results for the composite z-score in experiment [8], in experiment [9] and in experiment [10] were 1.8, 1.47 and 0.928, respectively. This molecule registered a z-score in [2] of -0.682.

For `CC(=O)n1cc(C(O)C2C=CC3C(=O)N(C)C(=O)C3N2Nc2ccccc2)c2ccccc21` (stereo not given), the composite z-score in [1] was 1.35; in experiment [3], 0.532; in experiment [4] it was 0.202; in [5] it was -0.53; in [6], 0.105; in experiment [7] it was 0.494. The composite z-score stood at 0.578 in experiment [8], 1.36 in experiment [9] and 1.18 in [10]. Besides, the z-score in experiment [2] was -0.581.

`CCOC(=O)[C@H]1CC=C2CC1C(=O)N1CCC[C@@H]1[C@@H]2O[Si](C)(C)C(C)(C)C` (stereo not given in full): the composite z-score was -0.404 in [1]; 0.377 in [3]; -1.45 in experiment [4]; -1.61 in experiment [5]; -0.237 in experiment [6]; -0.297 in experiment [7]. For the same molecule, the composite z-score is 0.14 in experiment [8], -0.523 in experiment [9] and -1.15 in experiment [10]. Further, in experiment [2], the z-score was -3.01.

Turning to `O=C1C2C=CC(C(O)c3ccc(F)cc3)N(Nc3ccccc3F)C2C(=O)N1c1ccccc1` (stereo not given), the composite z-score was 1.18 in experiment [1]; -0.952 in experiment [3]; 1.23 in experiment [4]; 0.367 in experiment [5]; -0.001 in experiment [6]; -0.0441 in experiment [7]. Besides, the composite z-score in experiment [8] was determined as 1.34; in experiment [9], 0.694; in experiment [10], 0.394. For the same molecule, in experiment [2], the z-score is 0.912.

Take `COCCOC(=O)N1C(=O)[C@@]2(c3cc(C#CC4=CCCCC4)ccc31)[C@H](C(N)=O)[C@H]1C(=O)O[C@H](c3ccccc3)[C@H](c3ccccc3)N1[C@@H]2c1ccc(OCCO)cc1`: the composite z-score in [1] is -0.71; in [3], 0.331; in [4], -0.822; in experiment [5] it was -0.919; in experiment [6], -0.124; in [7] it was 0.049. In addition, the composite z-score turned out to be 0.299 in [8], 0.855 in experiment [9] and 1.56 in [10]. In addition, the z-score in [2] was -2.5.

Consider `COCC(=C=CC[C@@H](O)c1ccccc1OCCO)C[C@@H](O)c1cc(Cl)cc(Cl)c1O`, for which the composite z-score was 1.44 in [1]; 0.635 in [3]; 0.362 in [4]; -0.534 in experiment [5]; -0.126 in experiment [6]; -0.14 in experiment [7]. Moreover, the composite z-score in experiment [8] was -0.0863; in experiment [9] it was 0.704; in experiment [10] it was 0.792. The molecule also showed a z-score in experiment [2] of -2.21.

Take `CCCCCN1CC=CC23O[C@@H]4/C=C\CCCOC(=O)C4[C@H]2C(=O)N(CCCO)[C@@H]3C1=O` (stereo not given in full): the composite z-score in experiment [1] was 0.626; in [3], -0.174; in experiment [4] it was -0.113; in experiment [5], 0.132; in experiment [6] it was -0.128; in experiment [7], -0.214. Besides, the composite z-score is -0.244 in experiment [8], 2.88 in experiment [9] and -0.0566 in experiment [10]. This molecule also came in with a z-score in experiment [2] of -0.549.

For the molecule `Cc1ccc(S[C@]2(C(=O)NCCN3CCOCC3)CC(=O)N(Cc3ccccc3)[C@@H]2c2ccc(CO)cc2I)cc1`, the composite z-score in [1] is 0.0104; in experiment [3], -0.601; in [4], -0.318; in experiment [5], -0.431; in [6], -0.124; in [7], -0.17. In addition, the composite z-score in [8] was 0.0323; in experiment [9], -0.914; in [10], -1.07. For the same molecule, the z-score in [2] is -3.12.

`COC(=O)[C@@]1(Cc2ccc(F)cc2)[C@H]2c3cc(C(=O)N4CCCC4)n(Cc4ccc(C)o4)c3C[C@H]2CN1C(=O)c1ccccc1`: the composite z-score in experiment [1] was 1.4; in experiment [3], -0.699; in experiment [4], 1.48; in experiment [5], 0.558; in experiment [6], 0.319; in experiment [7] it was 0.862. In addition, the composite z-score in [8] was -0.632; in experiment [9], 0.11; in experiment [10], 0.948. The molecule also yielded a z-score in [2] of -2.32.

For `COc1ccc(CCNC(=O)[C@@]2(C)c3ccccc3C(=O)N(Cc3cc(F)cc(C(F)(F)F)c3)[C@H]2c2ccc(CO)cc2)cc1`, the composite z-score was 0.0404 in experiment [1]; -0.454 in experiment [3]; 0.123 in experiment [4]; -0.183 in experiment [5]; -0.0944 in [6]; -0.0849 in experiment [7]. Besides, the composite z-score was 0.549 in experiment [8], -0.152 in experiment [9] and -0.838 in [10]. For the same molecule, the z-score in experiment [2] is -0.928.

For the molecule `COc1ccc([Si](C)(C)[C@H]2[C@H](CCn3cc([C@H](O)c4ccccc4)nn3)O[C@@]3(C(=O)N(Cc4cccc(N5CCOC5=O)c4)c4ccccc43)[C@@H]2C)cc1`, the composite z-score in experiment [1] is 0.96; in experiment [3] it was 0.481; in experiment [4], 0.0776; in experiment [5], -0.182; in experiment [6], 0.0094; in experiment [7] it was -0.349. Also, the composite z-score in experiment [8] is -0.0612; in experiment [9], 0.0061; in experiment [10], 0.353. Moreover, the z-score in [2] was -2.36.

With `CC(C)(C)OC(=O)CC[C@]1(C(=O)NCC(O)CO)COC(c2ccc(OCCCO)cc2)=N1` (stereo not given in full), the composite z-score in experiment [1] was 1.31; in [3], -0.455; in experiment [4] it was 1.5; in experiment [5], 0.834; in [6], -0.0512; in experiment [7] it was 0.275. In addition, the composite z-score was found to be 0.592 in experiment [8], 1.7 in experiment [9] and 1.88 in experiment [10]. The molecule further registered a z-score in experiment [2] of -0.105.

On to `CCCCC(=C=CC[C@@H](O)c1ccccc1OCCO)CCO`, for which the composite z-score in experiment [1] was -0.0803; in experiment [3], -0.855; in experiment [4] it was 0.184; in [5] it was 0.23; in experiment [6], -0.147; in experiment [7], -0.366. The results for the composite z-score in experiment [8], in [9] and in [10] were -0.034, 0.212 and -0.0423, respectively. For the same molecule, the z-score in [2] was -0.23.

In the case of `COC(=O)c1c(CC[C@@H](CO)NC(=O)N2CCC[C@H]2Cn2cc(-c3ccccn3)nn2)oc(C(C)=O)c1C(=O)OC`, the composite z-score in [1] was 0.0413; in [3], -0.219; in [4], -0.209; in [5] it was -0.747; in [6], -0.152; in experiment [7] it was -0.0474. Further, the composite z-score is -0.0418 in experiment [8], -0.219 in [9] and -0.0614 in experiment [10]. Besides, the z-score in [2] was -1.03.

`COc1ccc(C(=O)Nc2ccc(CN3C(=O)[C@@]4(O[C@@H](CCO)[C@H]([Si](C)(C)c5ccc(OC)cc5)[C@H]4C)c4ccccc43)cc2)cc1`: the composite z-score in experiment [1] was 0.908; in [3], 0.861; in experiment [4], 0.0404; in [5], -0.608; in experiment [6], 0.0367; in experiment [7], -0.0146. Besides, the composite z-score in experiment [8] worked out at 0.0395; in experiment [9] it was 1.12; in [10], 0.643. In [2], this molecule showed a z-score of -5.15.
